Results with a measured potency or affinity are listed apart.

For one assay, the system named is Klebsiella pneumoniae. As to conditions: Concentration 32 ug.mL-1; ASSAY_TEST Inhibition of Bacterial Growth; detection method Absorption (OD600); MEDIA CAMHB; plate type 384well; NBS; CORNING #3640; time 18 hr.
In the next assay the test system is Candida albicans. The following applies: 32 ug/mL.
Another assay has as its system Cryptococcus neoformans. The following applies: Concentration 32 ug.mL-1; ASSAY_TEST Inhibition of Fungal Growth; detection method Resazurin; Absorption (OD600-OD570); plate type 384well; NBS; CORNING #3640. (In general: The colour change of resazurin is a common sign of viable cells or microbes.)

The term Inhibition denotes the change of the read-out against control, counted positive when it falls. In the case of `CCOC(=O)C1=C(C)OC(N)=C(C#N)C1c1ccccc1` (stereo not drawn), the Inhibition was 11.23% in the assay with Klebsiella pneumoniae, 6.07% with Candida albicans and -42.71% with Cryptococcus neoformans.
As to `CC(=O)n1cc(/C=C2\N=C(c3ccccc3)OC2=O)c2ccccc21`, the values for the Inhibition in the assay on Klebsiella pneumoniae, in the assay on Candida albicans and with Cryptococcus neoformans were 0.98%, 1.66% and -2.55%, respectively.
On to `C#CCNc1nc(NC2CCN(Cc3ccccc3)CC2)c(C#N)cc1C#N.Cl`, for which the Inhibition was -9.27% in the assay on Klebsiella pneumoniae, 1.54% in the assay with Candida albicans and -92.81% in the assay on Cryptococcus neoformans.
`N#CC1=C(N)Oc2ccc3ccccc3c2C1c1ccccc1[N+](=O)[O-]` (stereo not drawn): the results for the Inhibition in the assay with Klebsiella pneumoniae, with Candida albicans and in the assay on Cryptococcus neoformans were 9.29%, 2.32% and -44.45%, respectively.
On the same counts, the results for `COc1cc(C2c3ccc4ccccc4c3Oc3nc4c(c(N)c32)CCCC4)ccc1O.Cl` (stereo not drawn) are -2.62%, -0.98% and -5.33%.
For `C/C(=N\NC(=O)c1cc2ccccc2n1Cc1ccccc1)C1CC1`, in that order: 4.04%, 0.9% and -0.08%.
In the case of `c1ccc(Cn2ccc3ccccc32)cc1`, the Inhibition in the assay on Klebsiella pneumoniae was 13.32%; in the assay with Candida albicans, 4.28%; with Cryptococcus neoformans, -3.9%.
Regarding `O=C(O)C(=Cc1ccccc1)NC(=O)c1ccccc1`, the values for the Inhibition with Klebsiella pneumoniae, in the assay on Candida albicans and in the assay on Cryptococcus neoformans were 27.9%, 0.44% and -6.77%, respectively.
Regarding `CC(=O)NCCc1ccccc1`, the Inhibition was 14.22% in the assay with Klebsiella pneumoniae, 1.13% with Candida albicans and -3.47% in the assay on Cryptococcus neoformans.
For `CC(C)(C)OC(=O)N[C@H]1CC[C@H](O)CC1`, the Inhibition in the assay with Klebsiella pneumoniae was 7.91%; in the assay with Candida albicans, 0.02%; in the assay on Cryptococcus neoformans, -36.58%.
As for `O=c1oc2cc(O)ccc2cc1-c1ccccc1`, the Inhibition in the assay with Klebsiella pneumoniae was 3.33%; with Candida albicans, -0.21%; with Cryptococcus neoformans, -4.62%.
In the case of `COc1ccc(C2C(C#N)=C(N)Oc3[nH]nc(C)c32)cc1` (stereo not drawn), the results for the Inhibition with Klebsiella pneumoniae, in the assay on Candida albicans and in the assay with Cryptococcus neoformans were -10.09%, 1.54% and -3.79%, respectively.
Take `COc1ccccc1C1C(C#N)=C(N)Oc2[nH]nc(C)c21` (stereo not drawn): the results for the Inhibition with Klebsiella pneumoniae, with Candida albicans and with Cryptococcus neoformans were 0.76%, 2.02% and -7.07%, respectively.
For `N#Cc1cc2c(N)c3c(nc2nc1N1CCCCC1)CCCC3`, in that order: 18.01%, 1.35% and -98.63%.
Take `N#Cc1c(Cl)nc(N2CCCCC2)c(C#N)c1-c1ccccc1`: the Inhibition with Klebsiella pneumoniae is -24.06%; in the assay with Candida albicans, 3.22%; in the assay on Cryptococcus neoformans it was -3.56%.
On to `CC(=NNC(N)=O)c1c[nH]c2ccccc12`, for which the Inhibition with Klebsiella pneumoniae is 10.53%; with Candida albicans, 5.46%; with Cryptococcus neoformans, -5.64%.
As to `COc1cc(C2C(C#N)=C(N)Oc3ccc4ccccc4c32)ccc1O` (stereo not drawn), the figures for the Inhibition in the assay on Klebsiella pneumoniae, with Candida albicans and with Cryptococcus neoformans were 5.47%, 0.23% and -49.89%, respectively.
`CNC(=O)NC1(C(=O)O)CC1c1ccccc1` (stereo not drawn): the Inhibition in the assay with Klebsiella pneumoniae was 13.01%; in the assay on Candida albicans, 0.9%; with Cryptococcus neoformans it was -2.43%.
For the compound `CC1=NC(=Cc2ccccc2)C(=O)S1`, the values for the Inhibition with Klebsiella pneumoniae, with Candida albicans and with Cryptococcus neoformans were 11%, 0.37% and -6.24%, respectively.
Take `Cl.ClCCCCCN1CCCCC1`: the Inhibition with Klebsiella pneumoniae is 6.55%; in the assay with Candida albicans, 2.45%; in the assay with Cryptococcus neoformans, -4.11%.
For `CSC1=NC2(CC2c2ccccc2)C(=O)N1C` (stereo not drawn), in that order: -3.2%, 0.11% and -5.95%.
For `COc1ccc2c(c1)cc(CN)n2C`, in that order: 13.36%, 2.3% and -4.4%.
On the same counts, the results for `CCOC(=O)/C(C#N)=C\c1ccc(C)cc1` are 18.72%, 1.42% and -4.89%.
Consider `N#CCC(=C(C#N)C#N)c1ccccc1`, for which the Inhibition with Klebsiella pneumoniae is 11.23%; with Candida albicans, 5.35%; in the assay with Cryptococcus neoformans it was -3.99%.
Turning to `C=C1CN(C)c2ncc(C#N)c(=N)n21`, the Inhibition was 0.03% in the assay with Klebsiella pneumoniae, 0.69% in the assay with Candida albicans and -57.29% with Cryptococcus neoformans.
As for `N#CC1=C(N)Oc2ccc3ccccc3c2C1`, the values for the Inhibition with Klebsiella pneumoniae, with Candida albicans and in the assay on Cryptococcus neoformans were -0.19%, 0.68% and -44.07%, respectively.
On to `CCOC(=O)c1cc2ccccc2[nH]1`, for which the values for the Inhibition in the assay on Klebsiella pneumoniae, in the assay on Candida albicans and with Cryptococcus neoformans were 16.5%, 2.42% and -5.94%, respectively.
Consider `CCOC(=O)C1=C(C)OC(N)=C(C#N)C1c1cccnc1` (stereo not drawn), for which the Inhibition is 0.99% in the assay on Klebsiella pneumoniae, 0.38% in the assay with Candida albicans and -18.71% in the assay on Cryptococcus neoformans.
With `COc1ccc(C2c3c(ccc4ccccc34)OC(=NBr)C2(Br)C#N)cc1OC` (stereo not drawn), the Inhibition in the assay with Klebsiella pneumoniae was 4.11%; in the assay on Candida albicans, 18%; in the assay with Cryptococcus neoformans, -72.67%.
With `O=C(COc1ccc2ccccc2c1)N/N=C/c1c[nH]c2ccccc12`, the Inhibition in the assay with Klebsiella pneumoniae is 8.99%; in the assay on Candida albicans, 0.9%; in the assay with Cryptococcus neoformans it was -4.09%.
Consider `Nc1c2c(nc3nc4ccccc4nc13)CCCC2`, for which the Inhibition with Klebsiella pneumoniae is -2.37%; in the assay with Candida albicans, 2.21%; in the assay on Cryptococcus neoformans it was -107.03%.
As to `CN(C)c1cccc(C(=O)c2cccc(N(C)C)c2)c1`, the Inhibition in the assay with Klebsiella pneumoniae is 6.77%; in the assay with Candida albicans it was -0.28%; in the assay on Cryptococcus neoformans, -8.01%.
In the case of `COc1ccccc1C1c2c(ccc3ccccc23)OC(=N)C1(Br)C#N` (stereo not drawn), the Inhibition was 13.77% with Klebsiella pneumoniae, 5.01% with Candida albicans and -63.67% in the assay on Cryptococcus neoformans.
With `COc1ccccc1C1c2ccc3ccccc3c2Oc2nc3c(c(N)c21)CCCC3` (stereo not drawn), the Inhibition is 8.8% with Klebsiella pneumoniae, 0.31% in the assay on Candida albicans and -4.38% with Cryptococcus neoformans.
In the case of `COC(=O)C(NC(=O)c1ccccc1)=C(C)c1ccccc1`, the values for the Inhibition in the assay on Klebsiella pneumoniae, in the assay on Candida albicans and in the assay with Cryptococcus neoformans were 19.09%, -0.01% and -1.2%, respectively.
For `Cl.ClCCCN1CCCCC1`, in that order: 13.52%, 1.17% and -10.65%.

(Values after ChEMBL document CHEMBL4513135, “CO-ADD screening of IQOG CSIS (Spain) compounds”.)
